ERG-DNA inh = qHTS for Small Molecule Inhibitors of the ERG Ets/DNA interaction. Potency, µM (highest dose often 76.9 µM), for the others: at the top dose FP activity, negative = inhibition, most hits filed as inhibitors. fluorescence polarization, His-ERG Ets domain / labelled DNA. 370,000 tested, 0.028% active. AID 624246, 2012; active = well fitted inhibition curve with a large enough effect in the polarisation, with a control signal flat; inconclusive = small, poorly fitted or top-dose-only effect, or effect the other way, or a change in a side signal; inactive = no such curve, though single readings can be large or run the other way; the % refers to the polarisation;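 also: polarization taken with two DNA probes labelled with fluorescein and Texas red; % of control where 0% means no effect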
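His-tagged ERG Ets domain (1 uM in the protein solution; 300mM KCl, 50mM Tris-HCl, 1mM EDTA, 1mM DTT, pH 7.5) received compound, then a probe mix of 5 nM fluorescein-DNA and 100nM Texas-615-DNA. Fluorescence polarization was read for both dyes.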
TRb-SRC2 inh = qHTS for Inhibitors of the Interaction of Thyroid Hormone Receptor and Steroid Receptor Coregulator 2 | Thyroid hormone receptor beta (Homo sapiens), P10828 | 280,000 tested, 0.065% active | Potency, µM (titrated, usually from 106 µM), for inactives: at the highest dose activity change, negative = inhibition, actives largely listed as inhibitors | TRbeta-SRC2 peptide binding, fluorescence polarization; receptor liganded with 1 µM T3; active = well fitted inhibition curve with a large enough effect; inconclusive = small, poorly fitted or top-dose-only effect, or effect the other way;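 also: plate controls were bound peptide for no effect and peptide without receptor for full effect; nearly all actives have a fitted effect of over 50% in size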
Target sequence (P10828 whole entry, looked up): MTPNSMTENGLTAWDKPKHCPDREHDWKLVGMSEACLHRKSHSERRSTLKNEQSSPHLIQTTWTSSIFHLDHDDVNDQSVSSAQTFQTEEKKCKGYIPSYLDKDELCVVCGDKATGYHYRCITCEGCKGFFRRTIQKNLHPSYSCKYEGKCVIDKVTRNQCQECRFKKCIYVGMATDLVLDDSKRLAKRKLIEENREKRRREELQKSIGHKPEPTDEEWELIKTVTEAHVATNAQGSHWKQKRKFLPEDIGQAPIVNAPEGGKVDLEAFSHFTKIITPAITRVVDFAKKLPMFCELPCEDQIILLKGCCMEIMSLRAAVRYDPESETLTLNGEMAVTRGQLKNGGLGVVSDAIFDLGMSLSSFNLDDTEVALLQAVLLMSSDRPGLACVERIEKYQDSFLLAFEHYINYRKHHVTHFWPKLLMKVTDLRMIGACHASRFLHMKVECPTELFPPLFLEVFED
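Read-out is fluorescence polarization (555 nm excitation, 632 nm emission) of a Texas Red SRC2 coactivator peptide; loss of signal reflects blocked binding to human TRb ligand-binding domain in the presence of 1 uM T3.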
TR SRC2 fluor cs = Total Fluorescence Counterscreen for Inhibitors of the Interaction of Thyroid Hormone Receptor and Steroid Receptor Coregulator 2; TRb/SRC2 Texas Red total fluorescence interference; Potency, µM (highest dose often 106 µM), for inactives: at the top dose fluorescence change, negative = quenching; 280,000 tested, 0.29% active; active = well fitted curve in either direction with a large enough effect; inconclusive = small, poorly fitted or top-dose-only effect; also: % is scaled to controls: 0 for no effect and ±100 for the full control effect
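Flags fluorescent or light-absorbing compounds by total fluorescence, S + 2P, at 555 nm excitation and 632 nm emission. Mixture: 20 nM Texas Red SRC2 peptide, 0.6 uM human TRb LBD, 1 uM T3, 5% DMSO; compound exposure 5 h at ambient temperature.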
* = called active by the depositor; ? = inconclusive; · = no result given; [ ] = dose if it differs, or a comment. The entries come from a sample that favours hits as a whole. Potency is read from the fitted curve at half-maximal effect.

SMILES	ERG-DNA inh	TRb-SRC2 inh	TR SRC2 fluor cs
O=C(O)c1ccc(N2C(=O)/C(=C/c3ccc(-c4ccc([N+](=O)[O-])cc4)o3)C=C2c2ccccc2)cc1	53%	13%	35µM*[fluorescent]
Cc1ccc2nc(-c3ccc(N)cc3)sc2c1S(=O)(=O)O	·	8%	-5%
CCC(/C=C1\Sc2ccc(OC)cc2N1CC)=C\c1sc2ccc(OC)cc2[n+]1CCCS(=O)(=O)[O-]	135%	?	40µM*[fluorescent]
CN(CC(=O)Nc1ccc(Cl)c(C(F)(F)F)c1)C(=O)Cn1cc([N+](=O)[O-])ccc1=O	25µM*	·	·
C=C(C)C(=O)OCCN(C)C	·	5%[201 µM]	4%[201 µM]
CCCCCCCC[Si](OCC)(OCC)OCC	·	8%[201 µM]	0%[201 µM]
COc1cccc(C2=Nn3c(nnc3-c3ccccc3C)SC2)c1	·	2%	-3%
Cc1cc2cc(CNC(=O)COc3ccccc3)ccc2n1C	-23%	8%	-2%
CC1(C)C(=O)N(Br)C(=O)N1Cl	·	1%[201 µM]	-2%[201 µM]
CCOc1ccc(/C=N/NC(=O)c2cc(-c3ccco3)nc3ccccc23)cc1	14%	3%	1%
CCc1ccc(CNC(=O)c2nn(C)c3c2CS(=O)(=O)c2ccccc2-3)cc1	2%	·	·
O=S(=O)(/N=C/c1c(O)ccc2ccccc12)c1cccs1	·	28µM*	?
CCCn1c2ccccc2c2cnn(CC(=O)N(C)c3ccc(F)cc3)c(=O)c21	9%	5%	7%
CCN(CC)c1cc(C)c2cc(NC(=O)/C=C/c3ccc(C)cc3)ccc2n1	-2%	10%	-3%
CCc1cccc(C)c1NC(=O)CN1C(=O)C2(SCC(=O)N2c2cccc(F)c2)c2ccccc21 (stereo not given)	-1%	-24%	20µM*[quencher]
CCN1CCN(c2nnc(-n3cccc3C(=O)NCc3ccccc3OC)s2)CC1	5%	7%	0%
CCC(/C=C1\Sc2ccc(OC)cc2N1CCO)=C\c1sc2ccc(OC)cc2[n+]1CCO	?	?	50µM*[fluorescent]
CCn1cc(S(=O)(=O)c2cccc(Cl)c2)c(=O)c2cc(F)c(N3CCN(c4ccccc4)CC3)cc21	2%	5%	6%
Cc1cccc(N2CCN(C(=O)C3CCN(c4ncnc5c4nc4n5CCCCC4)CC3)CC2C)c1 (stereo not given)	5%	-6%	20µM*[quencher]
CCCCC#CC1C=CC(Oc2ccc(C(=O)OC)cc2)C(COC(=O)OCC)O1 (stereo not given)	·	3%[11.2 µM]	-1%[11.2 µM]
CCCNC(=O)Cn1c(=O)n(C)c2ccccc21	-4%	32µM*	45µM*[fluorescent]
O=C1N(Cc2cccnc2)C[C@@H]2C[C@@H](c3ccccc3C(F)(F)F)N3CCC[C@@]123	32µM*	2%	-8%
Cn1ccnc1SCC(=O)c1ccc2ccccc2c1	-3%	-6%	-3%
O=C(O)c1ccc(C(=O)O)c(C(=O)O)c1	·	-1%[201 µM]	-6%[201 µM]
CCOc1ccc(N(C(=O)c2ccc(OC)cc2)S(=O)(=O)c2ccc3c(c2)n(C)c(=O)n3C)cc1	0%	-5%	-1%
SMILES	ERG-DNA inh	TRb-SRC2 inh	TR SRC2 fluor cs
COc1cc2ccccc2cc1C(=O)Nc1ccc2oc(-c3ccc(Cl)cc3)nc2c1	-3%	-1%	3%
COC(=O)c1ccc(NC(=O)C(=O)NCCc2csc(-c3ccc(F)cc3)n2)cc1	5%	-10%	0.0004µM*[quencher]
CCN(C(=O)CSc1nnc(-c2cc3occc3n2C)n1-c1ccccc1C)c1ccccc1	5%	-21%	79µM*[quencher]
CSc1cccc(NC(=O)CN2C(=O)COc3ccc(Cl)cc32)c1	2%	-3%	0%
COc1ccc(CN2C(=O)C(NC(=O)c3ccccc3OC)(C(F)(F)F)N=C2c2ccccc2)cc1 (stereo not given)	-6%	0%	-1%
C[Si]1(C)O[Si](C)(C)O[Si](C)(C)O1	·	7%[201 µM]	0%[201 µM]
C=CCCCCCCCCCC	·	4%[201 µM]	-2%[201 µM]
CCn1c(=O)c(=O)[nH]c2cc(C(=O)NC3CC3)ccc21	·	-17%	16%
O=C(NC(=S)Nc1ccc(-c2ccccc2)cc1)c1ccccc1	-1%	·	·
COc1ccc(N2CCN(CCCNC(=O)Cn3c(-c4cccs4)cc4ccccc43)CC2)cc1	-1%	1%	7%
CC(=O)[C@]1(O)Cc2c(O)c3c(c(O)c2[C@@H](O[C@H]2C[C@H](N)[C@H](O)[C@H](C)O2)C1)C(=O)c1c(O)cccc1C3=O	·	22µM*	45µM*[fluorescent]
CCN(CC)C(=O)c1ccc2c(c1)N(Cc1ccc(C(F)(F)F)cc1)C(=O)c1ccccc1S2	0%	-7%	-1%
Cc1ccc2c(CC(=O)N(Cc3ccc(Cl)cc3)Cc3ccco3)coc2c1	4%	-17%[53 µM]	1.1µM*[quencher]
CC(=O)c1ccc(NC(=O)c2cn3c4c(ccc(Cl)c4c2=O)OC(C)C3)cc1 (stereo not given)	-9%	0%	4%
CCO/C(=C/c1sc2ccc(OC)cc2[n+]1CCCS(=O)(=O)[O-])CC	?	-19%	5%
CC1=C(c2ccc(C)c(C)c2)S(=O)(=O)N=C1N1CCC(C(=O)N2CCCCC2)CC1	3%	-20%	562µM*[quencher]
O=c1[nH]c2ccc(NCc3ccc(-c4ccc(Cl)cc4)o3)cc2[nH]1	2%	?	100µM*[quencher]

Assay outcomes: PubChem, National Center for Advancing Translational Sciences (NCATS)
